Reference: PubChem BioAssay AID720633 (The Scripps Research Institute Molecular Screening Center, 2013)
The list shows a part of the results. Activity calls are given as the source filed them.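 Rule for the calls: active = inhibition above the cutoff, the mean of compounds lying between the control bounds plus 3 SD of those compounds (cut at about 17% in these data); inactive = the rest.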

molecular target: Fibrinogen beta chain (Homo sapiens) (UniProt P02675); experiment: fibrin DD(E) probe displacement, second cyclic peptide – biochemical, fluorescence polarization, human fibrin, counter-screen for fibrin DD(E)-Tn7 binding project, confirmation (AID 720633); conditions: TRITC-Tn7 probe displacement, at 8.3 µM, hits give high values;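 note: 0% = median of compound sample wells and 100% = excess unlabeled Aha-Tn7 peptide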
Sequence (P02675 whole entry, looked up): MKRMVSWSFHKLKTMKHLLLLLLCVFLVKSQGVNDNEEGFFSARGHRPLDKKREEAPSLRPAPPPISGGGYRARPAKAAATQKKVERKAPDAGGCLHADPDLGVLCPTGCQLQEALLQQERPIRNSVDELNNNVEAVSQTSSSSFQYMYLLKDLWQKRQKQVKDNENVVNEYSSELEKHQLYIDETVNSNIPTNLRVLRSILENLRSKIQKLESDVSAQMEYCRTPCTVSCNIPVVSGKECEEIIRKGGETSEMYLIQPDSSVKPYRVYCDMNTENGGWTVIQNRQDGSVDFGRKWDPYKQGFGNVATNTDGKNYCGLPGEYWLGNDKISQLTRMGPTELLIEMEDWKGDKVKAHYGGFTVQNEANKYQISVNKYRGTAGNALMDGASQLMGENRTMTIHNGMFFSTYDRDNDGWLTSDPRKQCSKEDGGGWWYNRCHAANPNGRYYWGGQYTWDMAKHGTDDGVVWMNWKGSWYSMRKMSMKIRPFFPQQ

Row | SMILES | inhibition
1 | O=C(COC(=O)/C=C/c1ccc(OC(F)F)cc1)NC1CCCCC1 | 6.67% (inactive)
2 | O=C(NCc1ccccc1)c1cccc(NC(=O)C2CCCCC2)c1 | 0.56% (inactive)
3 | C#CCNc1ccc(C(=O)OCC)cc1 | 4.2% (inactive)
4 | Cc1nnc2n1N=C(c1ccc3c(c1)NC(=O)CO3)CS2 | -7.74% (inactive)
5 | O=C(/C=C/c1ccccc1[N+](=O)[O-])NCC1CCCO1 (centres undefined) | 6.91% (inactive)
6 | COc1ccc(-c2nc(CCNC(=O)c3ccc(Br)o3)cs2)cc1 | -3.63% (inactive)
7 | COc1ccc(N=Nc2c(-c3ccc(OC)cc3)[nH]oc2=O)cc1 | -6.55% (inactive)
8 | O=C(COC(=O)c1ccc([N+](=O)[O-])cc1Cl)NC(=O)c1ccccc1 | 1.45% (inactive)
9 | CN1C(=O)c2cccc3c(N)ccc(c23)C1=O | 8.6% (inactive)
10 | Cn1c(CC(=O)NNC(=O)c2ccccc2F)nc2ccccc21 | -5.95% (inactive)
11 | COc1ccc(S(=O)(=O)c2c[nH]c(=S)[nH]c2=O)cc1Cl | -4.35% (inactive)
12 | Oc1ccc2ccc3cccc[n+]3c2c1 | -23.9% (inactive)
13 | COc1cccc(N2CC(NS(=O)(=O)c3cccs3)CC2=O)c1 (centres undefined) | -2.24% (inactive)
14 | c1cc(-c2nn[nH]n2)ccc1CN1CCCCC1 | -9.04% (inactive)
15 | O=C(CSc1nnc(-c2ccccn2)n1-c1ccc(Cl)cc1)Nc1ccccc1-c1ccccc1 | -2.23% (inactive)
16 | COc1cc(C(=S)N2CCOCC2)ccc1O | 6.48% (inactive)
17 | Cc1cc2nc3c(=O)[nH]c(=O)nc-3n(C[C@H](O)[C@H](O)[C@H](O)CO)c2cc1C | 12.4% (inactive)
18 | CCOc1ccc(Nc2oc(Cc3ccccc3)nc2C#N)cc1 | -10.1% (inactive)
19 | OC(c1ccccc1)c1nc(-c2cnc3ccccc3c2)cs1 (centres undefined) | 3.54% (inactive)
20 | O=C(Nc1ccon1)c1sc2ccccc2c1Cl | -2.1% (inactive)
21 | Cc1cc2nc3c(=O)n(Cc4ccccc4)c(=O)[nH]c3nc2cc1N | -4.98% (inactive)
22 | Cc1nn(C)cc1N1C(=O)c2cccc3c(N)ccc(c23)C1=O | 1.67% (inactive)
23 | CN1c2ccc(C=O)c3c(C=O)ccc(c23)N(C)C1(C)C | -6.98% (inactive)
24 | CC(C)(C)c1cc(CN2CCN(CCC#N)CC2)cc(C(C)(C)C)c1O | 0.66% (inactive)
